Among the data in PubChem BioAssay are composite z-score and z-score values, retold here.

The source made the active and inactive calls. Unless noted, how the calls were made is not given here.

For test [1], the system named is XIP peptide (Xip251-270) binding. In words: XIP fragment 251-270 binding compounds – biochemical, small-molecule microarray, fluorescence 635/667 nm, 0.1 µg/mL protein, primary screen (AID 1182). As to conditions: fluorescent protein binding, 635 nm, higher = more signal, called active from +8 up or from −8 down.
A further test deals with XIP peptide (Xip251-270). Briefly: compounds binding XIP fragment 251-270 – biochemical, small-molecule microarray, fluorescence 635/667 nm, 0.5 µg/mL protein, primary screen (AID 1183). As to conditions: fluorescence 635 nm, higher = more signal.
A short description of test [2]: blood-stage malaria parasite viability loss – strain 3D7, DAPI fluorescence, 100 nL, primary screen (AID 1184).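 Further: parasites grown inside human red blood cells in medium with human serum.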 As to conditions: P. falciparum 3D7 growth, 3 d, higher = more signal.
Test [3] deals with Homeobox protein Hox-A13 (Mus musculus) (UniProt Q62424). In words: disruptors of Hoxa13 oligonucleotide interaction – biochemical, fluorescence polarization, labeled oligonucleotide, primary screen (AID 1185). To be noted: Hoxa13:DNA binding, 15 min, higher = more signal, called active from +8 up or from −8 down.
Chain of Homeobox protein Hox-A13 (Mus musculus) (Q62424 whole entry, looked up): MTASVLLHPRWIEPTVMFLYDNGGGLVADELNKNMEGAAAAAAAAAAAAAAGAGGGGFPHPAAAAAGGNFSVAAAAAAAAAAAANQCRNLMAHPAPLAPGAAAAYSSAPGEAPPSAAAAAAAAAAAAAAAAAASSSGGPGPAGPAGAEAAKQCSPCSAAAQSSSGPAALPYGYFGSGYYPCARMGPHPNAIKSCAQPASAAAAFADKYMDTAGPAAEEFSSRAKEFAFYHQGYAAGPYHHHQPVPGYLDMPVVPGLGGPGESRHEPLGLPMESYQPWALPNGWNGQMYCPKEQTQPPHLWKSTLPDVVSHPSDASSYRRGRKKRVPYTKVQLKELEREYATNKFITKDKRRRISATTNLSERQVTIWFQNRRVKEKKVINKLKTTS
Test [4] can be described thus: blockers of DNA damage checkpoint Chk1 activation – imaging, HeLa, hydroxyurea, phospho-Chk1 antibody, percent positive cells, primary screen (AID 1186). To be noted: hydroxyurea-induced phospho-Chk1 immunofluorescence imaging, higher = more signal.
A short description of test [5]: blockers of DNA damage checkpoint Chk1 activation – imaging, HeLa, hydroxyurea, phospho-Chk1 nuclear intensity, primary screen (AID 1187). As to conditions: hydroxyurea-induced phospho-Chk1 immunofluorescence imaging, higher = more signal.

Take `COCCn1c(C(=O)N2CCCC2)cc2c1C[C@H]1CN(C(=O)c3ccccc3)[C@@](Cc3ccccc3)(C(=O)OC)[C@@H]21`: the composite z-score in test [1] is 1.06 (inactive); with XIP peptide (Xip251-270) it was 0.857. For the same compound, the z-score in test [2] is -1.22; in test [3], -6.05 (inactive); in test [4], 0.206 (inactive); in test [5], 0.412 (inactive).

For `CCOC(=O)C[C@H]1[C@H](OC(=O)c2cc3ccccc3oc2=O)[C@@H](NC(=O)C2CCCCC2)c2cc(OCCCO)ccc2N1C(=O)Cc1ccc(OC)cc1`, the composite z-score in test [1] is 0.0512 (inactive); in the test on XIP peptide (Xip251-270) it was 0.0439. The z-score in test [2] is -0.565; in test [3], -4.22 (inactive); in test [4], 0.521 (inactive); in test [5] it was -0.306 (inactive).

Regarding `CN(C)CCCC[C@@H]1NC(=O)[C@H]2C[C@@H](C(=O)O)[C@@H](c3cccc(OCCO)c3)N2C1=O`, the composite z-score in test [1] was 0.432 (inactive); with XIP peptide (Xip251-270) it was 0.288. The z-score in test [2] is -0.133; in test [3] it was -1.71 (inactive); in test [4], -0.791 (inactive); in test [5], -0.55 (inactive).

Consider `O=C1OCCC=C[C@H]2OC34C=CCN(CCN5CCOCC5)C(=O)[C@H]3N(CCCO)C(=O)[C@@H]4C12` (stereo partly specified), for which the composite z-score in test [1] was 0.186 (inactive); with XIP peptide (Xip251-270), 0.0388. Also, the z-score is -1.72 in test [2], -3.86 (inactive) in test [3], -0.46 (inactive) in test [4] and -0.374 (inactive) in test [5].

For `CCCCN1CC=CC23O[C@@H]4/C=C\CCC(C)OC(=O)C4[C@H]2C(=O)N(C(C)CO)[C@@H]3C1=O` (stereo partly specified), the figures for the composite z-score (in test [1]; with XIP peptide (Xip251-270)) were 1.02 (inactive) and -0.369, respectively. The z-score in test [2] is 0.105; in test [3], -5.78 (inactive); in test [4] it was 0.479 (inactive); in test [5], 0.632 (inactive).

Take `COC(=O)C(CC#Cc1ccc2c(c1)[C@]1(C(=O)N2)[C@H](c2ccc(O)cc2)N2[C@H](c3ccccc3)[C@H](c3ccccc3)OC(=O)[C@H]2[C@@H]1C(=O)N1CCc2cc(OC)c(OC)cc2C1)C(=O)OC`: the composite z-score in test [1] is 1.78 (inactive); in the test with XIP peptide (Xip251-270) it was 0.779. The z-score in test [2] is -2.02; in test [3], -2.32 (inactive); in test [4] it was 0.323 (inactive); in test [5], 0.0329 (inactive).

As for `CN(C)C(=O)[C@]1(Cc2ccccc2CN=[N+]=[N-])N=C(c2ccc(OCCCO)cc2)O[C@@H]1c1ccccc1N=[N+]=[N-]`, the composite z-score is 0.854 (inactive) in test [1] and 0.624 in the test on XIP peptide (Xip251-270). In addition, the z-score was -1.89 in test [2], -1.57 (inactive) in test [3], -0.72 (inactive) in test [4] and -0.903 (inactive) in test [5].

With `CC(C)C[C@@H]1NC(=O)[C@@H]2C[C@H](C(=O)O)[C@H](c3ccc(O)cc3)N2C1=O`, the results for the composite z-score (in test [1]; with XIP peptide (Xip251-270)) were 1.84 (inactive) and 0.705, respectively. In addition, the z-score in test [2] was -0.26; in test [3], -3.43 (inactive); in test [4] it was 0.873 (inactive); in test [5], 0.918 (inactive).

With `COCCOC(=O)N1C(=O)[C@@]2(c3cc(C#Cc4ccc(OC)cc4)ccc31)[C@H](C(=O)Nc1nc3ccccc3s1)[C@H]1C(=O)O[C@H](c3ccccc3)[C@H](c3ccccc3)N1[C@@H]2c1ccccc1OCCO`, the composite z-score is 0.71 (inactive) in test [1] and 0.594 with XIP peptide (Xip251-270). Further, the z-score in test [2] is -1.96; in test [3], 3.56 (inactive); in test [4], -0.338 (inactive); in test [5] it was -0.538 (inactive).

Turning to `O=C1C2C=CC(C(O)c3cccs3)N(Nc3ccccc3)C2C(=O)N1c1ccccc1` (stereo unspecified), the composite z-score in test [1] was 0.308 (inactive); in the test with XIP peptide (Xip251-270), 0.171. Besides, the z-score in test [2] is -0.459; in test [3] it was -2.56 (inactive); in test [4], -0.719 (inactive); in test [5], -0.649 (inactive).

With `COc1ccc([Si](C)(C)[C@H]2[C@H](CCO)O[C@@]3(C(=O)N(Cc4ccccc4)c4ccc(N(C=O)c5ccccc5)cc43)[C@@H]2C)cc1`, the composite z-score in test [1] was 0.572 (inactive); in the test with XIP peptide (Xip251-270), 0.571. The z-score was -2.74 in test [2], -0.799 (inactive) in test [3], 1.75 (inactive) in test [4] and 1.49 (inactive) in test [5].

Regarding `NC(=O)N1C(=O)C2C(C1=O)C1C=C(CCCO)C2C(c2ccc(CN3CCCC3)cc2)N1Cc1cccc(OC(F)(F)F)c1` (stereo unspecified), the composite z-score was 0.106 (inactive) in test [1] and -0.133 with XIP peptide (Xip251-270). For the same compound, the z-score in test [2] is -2.28; in test [3] it was -7.26 (inactive); in test [4], 0.0295 (inactive); in test [5], 0.298 (inactive).

In the case of `CCc1cccc(NC(=O)O[C@H]2[C@H](OC(=O)Nc3ccc4c(c3)OCO4)[C@H](OC(=O)Nc3ccc4c(c3)OCO4)[C@@H](OC)O[C@@H]2CO)c1`, the composite z-score in test [1] was 2.3 (inactive); with XIP peptide (Xip251-270), 0.791. The z-score was -2.26 in test [2], -9.9 (active) in test [3], -0.392 (inactive) in test [4] and -0.0612 (inactive) in test [5].

Regarding `CCC[C@@H]1[C@@H](Sc2ccccc2)[C@@H](C(=O)O)[C@H](c2ccc(C)cc2)N1S(=O)(=O)c1ccc(C)cc1`, the composite z-score in test [1] was 0.163 (inactive); in the test with XIP peptide (Xip251-270), 0.787. In addition, the z-score in test [2] is 0.552; in test [3], -5.85 (inactive); in test [4] it was 0.275 (inactive); in test [5] it was 0.971 (inactive).

Consider `CC(C)CNC(=O)[C@@H]1c2ccccc2C(=O)N(Cc2ccccc2Cl)[C@H]1c1ccc(CO)cc1`, for which the composite z-score in test [1] was 0.0394 (inactive); in the test on XIP peptide (Xip251-270), 0.8. For the same compound, the z-score in test [2] was 0.134; in test [3] it was -1.47 (inactive); in test [4], 0.0107 (inactive); in test [5], 0.499 (inactive).

With `[N-]=[N+]=NCc1ccccc1C[C@]1(C(=O)N2CCCCC2)N=C(c2ccc(OCCCO)cc2)O[C@H]1c1ccccc1`, the composite z-score is 0.404 (inactive) in test [1] and 0.779 with XIP peptide (Xip251-270). Further, the z-score is -2.34 in test [2], -4.35 (inactive) in test [3], -0.527 (inactive) in test [4] and -0.286 (inactive) in test [5].
